{"source": "PubChem BioAssay", "note": "Active and inactive are the calls of the source.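 The calls were made as follows: active = visually confirmed hit in the image check and inhibition above 20%; inconclusive = visually confirmed hit but inhibition not above 20%; inactive = no visual hit in the image check.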", "data": [{"experiment": "inhibitors of E-selectin induction by TNFa, primary screen, imaging, HUVEC, immunofluorescence, MLSMR starter and 10KST1 sets (AID 487);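 as to inhibition: signal is fraction of cell area covered by stained E-selectin grains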;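 as to nuclei count: 100% = median nuclei count of all wells on the same plate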", "conditions": "HUVEC TNFalpha-induced E-selectin immunofluorescence imaging, at 2 µM; inhibition: stronger effect = higher value; nuclei count: measured here: cell number, toxicity", "units": {"nuclei count": "%"}, "values": [{"smiles": "O=C(Nc1nnc(CCN2CCCCC2)s1)C1CCCCC1", "nuclei count": 102, "inhibition": "-31.8% (inactive)"}, {"smiles": "CCCCS(=O)(=O)NC1=NCN(CCOC(=O)c2ccccc2)CN1", "nuclei count": 112, "inhibition": "-50.4% (inactive)"}, {"smiles": "CCCCc1n[nH]c2c1C(=O)CC(C)(C)C2", "inhibition": "-75.3% (inactive)", "nuclei count": 120}, {"smiles": "COc1ccc(OCCSc2nc3ccccc3n2CC(=O)O)cc1", "nuclei count": 133, "inhibition": "-133% (inactive)"}, {"smiles": "COc1ccc(OC)c(NC(=O)CSc2nnc(Cc3cccn3C)n2-c2ccc(F)cc2)c1", "inhibition": "-40.2% (inactive)", "nuclei count": 106}, {"smiles": "COc1ccc(N2CCN(C(=O)C(C)(C)Oc3ccc(Cl)cc3)CC2)cc1", "inhibition": "0% (inactive)", "nuclei count": 111}, {"smiles": "O=C(Nc1ccncc1)C1c2ccccc2Oc2ccccc21", "inhibition": "19.9% (inactive)", "nuclei count": 102}, {"smiles": "COCCN(CC(=O)NCc1ccccc1)C(=O)CCC(=O)Nc1ccccn1", "inhibition": "38.3% (inactive)", "nuclei count": 117}, {"smiles": "COc1cc2c(cc1OC)C(c1ccc(C)o1)CC(=O)N2", "note": "(stereo not given)", "nuclei count": 122, "inhibition": "-48.1% (inactive)"}, {"smiles": "Cc1cc(O)c(-c2cc(C(=O)Nc3ccc(S(=O)(=O)N4CCOCC4)cc3)[nH]n2)cc1C", "inhibition": "-62.7% (inactive)", "nuclei count": 153}, {"smiles": "O=C(CSc1oc(-c2ccco2)nc1S(=O)(=O)c1ccccc1)NCC1CCCO1", "note": "(stereo not given)", "inhibition": "-95% (inactive)", "nuclei count": 174}, {"smiles": "NCCN1CCN(CCN)CC1", "nuclei count": 132, "inhibition": "-23.9% (inactive)"}, {"smiles": "NC(=O)CSc1nnc(-c2cc3ccccc3o2)n1Cc1ccccc1", "inhibition": "-33% (inactive)", "nuclei count": 129}, {"smiles": "Cc1ccc(-n2nc(C)c3cc(C(=O)O)sc32)cc1", "inhibition": "-140% (inactive)", "nuclei count": 97.4}, {"smiles": "CC1CCN(C(=O)CSCC(=O)Nc2nc(-c3cccs3)cs2)CC1", "inhibition": "-38.7% (inactive)", "nuclei count": 114}]}]}
